Screening results: PubChem BioAssay, several laboratories
APP 5UTR inh: inhibitors of APP translation via 5'UTR reporter, primary screen, APP 5'UTR luciferase, SH-SY5Y cells. SH-SY5Y APP 5'UTR-luciferase reporter, luminescence. inhibition, % at 2 µM. 190,000 tested, 0.82% active. AID 1285, 2008;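 active = inhibition above a set limit, derived from the sample mean plus 3 SD, cut at about 45% in these data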
Wee1 degr inh: Wee1 degradation inhibitors, primary screen, cell-based, HeLa, Wee1K328M-luciferase, luminescence; Wee1-like protein kinase (Homo sapiens), P30291; HeLa Luc-Wee1K328M stability; 100% = proteasome inhibitor MG132 effect; reporter increase, % at 5 µM; 220,000 tested, 1.2% active; AID 1321, 2008;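 active = activation above the mean of all tested compounds plus 3 SD, set per screening run, cut at about 8.8% in these data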;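 note: cells exposed to compound for 20 h before luminescence read; 0% = DMSO alone and 100% = MG132 at 30 µM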
Target sequence (P30291 whole entry K328M): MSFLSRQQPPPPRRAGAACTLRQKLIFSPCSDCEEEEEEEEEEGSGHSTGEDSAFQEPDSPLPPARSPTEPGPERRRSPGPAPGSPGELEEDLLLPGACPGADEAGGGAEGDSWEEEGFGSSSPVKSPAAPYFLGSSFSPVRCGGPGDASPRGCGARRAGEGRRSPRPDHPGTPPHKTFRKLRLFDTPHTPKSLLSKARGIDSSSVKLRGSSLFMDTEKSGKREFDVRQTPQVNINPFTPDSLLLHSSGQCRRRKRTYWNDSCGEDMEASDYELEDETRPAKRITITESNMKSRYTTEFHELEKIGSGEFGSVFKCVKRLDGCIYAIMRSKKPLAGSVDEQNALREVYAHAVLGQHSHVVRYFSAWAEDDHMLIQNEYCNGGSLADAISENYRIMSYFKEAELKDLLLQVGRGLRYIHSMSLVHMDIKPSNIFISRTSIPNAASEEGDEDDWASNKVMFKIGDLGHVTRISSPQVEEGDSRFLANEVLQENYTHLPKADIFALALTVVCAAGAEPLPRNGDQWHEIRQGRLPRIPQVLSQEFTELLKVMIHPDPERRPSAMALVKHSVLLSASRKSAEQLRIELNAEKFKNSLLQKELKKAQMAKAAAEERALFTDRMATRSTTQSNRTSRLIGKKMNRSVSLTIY
STAT1 act: STAT1 signaling activators, primary screen, cell-based, HTS, luciferase reporter; NIH 3T3 STAT1-luciferase reporter, IFN-gamma, luminescence; 100% = IFN-gamma alone, no compound; activation (% of control), % at 5.5 µM; 200,000 tested, 2.6% active;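 active = activation above the screen-wide mean activation plus 3 SD, cut at about 130% in these data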;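 note: raw ratio to IFN-gamma control signal so 100% means no change and 0% no light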
Hsp70 activator: Hsp70 transcriptional activators, primary screen, cell-based, HeLa, Hsp70 promoter luciferase, luminescence, 10 µM | HeLa Hsp70 promoter luciferase reporter; scaled: vehicle 0, proteasome-inhibitor control 100% | activation, % at 10 µM | 200,000 tested, 0.04% active | AID 1203, 2008;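 active = activation above the mean across all tested compounds plus 3 SD, cutoff set per campaign, cut at about 5.5% in these data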;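 note: 100% = MG132 at 30 µM as the positive control and 0% = DMSO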
NF-kB expr up: activators of NF-kB expression in neurons, primary screen, cell-based, HTS; human neuronal cells, NF-kB reporter expression; hits give high values; fold change at 12.5 µM; 190,000 tested, 1.6% active; AID 1239, 2008; in the data active = fold change above about 3.3
APP 5'UTR act: activators of APP 5'UTR luciferase reporter, primary screen, SH-SY5Y cells; SH-SY5Y APP 5'UTR luciferase reporter, luminescence; zero percent = DMSO vehicle wells; activation, % at 2 µM; 190,000 tested, 1% active; AID 1276, 2008;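 active = activation above a set limit, based on mean plus 3 SD of controls, cut at about 140% in these data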
* marks the source's active call; other numbers are inactive results. Sampled rows, rich in hits. Any-hit rate of the full collection: about 4.8%.

`O=[N+]([O-])c1cc(Cl)ccc1-c1nc(-c2ccccc2)no1` gave APP 5UTR inh -122, Wee1 degr inh 1, STAT1 act 188*, Hsp70 activator 1, NF-kB expr up 13* and APP 5'UTR act 122.
COc1ccc(Oc2coc3cc(OC(=O)/C=C/c4ccc(F)cc4)ccc3c2=O)cc1 was read as APP 5UTR inh -11, Wee1 degr inh 2, STAT1 act 94, Hsp70 activator 0, NF-kB expr up 1.1 and APP 5'UTR act 11.
CCCCC(=NCCc1c(C)[nH]c2ccc(OC)cc12)C1=C(O)CC(c2ccccc2)CC1=O (centres undefined) was read as APP 5UTR inh 78*, Wee1 degr inh 3, STAT1 act 96, Hsp70 activator 0, NF-kB expr up 1.5 and APP 5'UTR act -78.
`NC(=S)N=Nc1c(O)n(Cc2ccc(F)cc2)c2ccccc12` gave APP 5UTR inh -6, Wee1 degr inh -1, STAT1 act 98, Hsp70 activator 0, NF-kB expr up 0.85 and APP 5'UTR act 6.
`Cc1cc(/C=C2/NC(=S)NC2=O)c(C)n1-c1cccnc1` gave APP 5UTR inh 1, Wee1 degr inh -3, STAT1 act 127, Hsp70 activator 0, NF-kB expr up 1.6 and APP 5'UTR act -1.
COc1ccc(C2C(C#N)=C(N)Oc3c2ccc2cccnc32)cc1OC (centres undefined) was read as APP 5UTR inh 92*, Wee1 degr inh 5, STAT1 act 88, Hsp70 activator 0, NF-kB expr up 1.2 and APP 5'UTR act -92.
`Fc1cccc(-c2csc(-c3ccno3)n2)c1` gave Wee1 degr inh -2.
`Cc1cccn2c(=O)c3cc(C(N)=S)c(=N)n(CCCOC(C)C)c3nc12` gave APP 5UTR inh 4, Wee1 degr inh 15*, STAT1 act 107, Hsp70 activator 0, NF-kB expr up 0.69 and APP 5'UTR act -4.
`C=CCSc1nnc(-c2cccnc2)o1` gave APP 5UTR inh -9, Wee1 degr inh -3, STAT1 act 105, Hsp70 activator 0, NF-kB expr up 1.3 and APP 5'UTR act 9.
For O=C(/C=C/c1ccc([N+](=O)[O-])s1)N1CCCC1 the results were APP 5UTR inh -27, Wee1 degr inh -1, STAT1 act 89, Hsp70 activator 0, NF-kB expr up 0.85 and APP 5'UTR act 27.
Screening c1coc(-c2nnc(NC3=NCCC3)o2)c1 returned APP 5UTR inh -55, Wee1 degr inh 6, STAT1 act 129*, Hsp70 activator 0, NF-kB expr up 2.2 and APP 5'UTR act 55.
`CC(C)CC(COCc1ccc(C(F)(F)F)cc1)N1CCN(C(=O)c2ccc(C(F)(F)F)cc2)CCC1=O` (centres undefined) gave APP 5UTR inh -20, Wee1 degr inh 2, STAT1 act 94, Hsp70 activator 0, NF-kB expr up 3.9* and APP 5'UTR act 20.
`O=S1(=O)C=C(Sc2nnc(-c3ccccc3)o2)c2ccccc21` gave APP 5UTR inh 96*, Wee1 degr inh 1, STAT1 act 89, Hsp70 activator 1, NF-kB expr up 0.14 and APP 5'UTR act -96.
For CC(=O)N1CCc2cc(NC(=O)c3ccc(C)cc3)ccc21 the results were APP 5UTR inh -2, Wee1 degr inh 0, STAT1 act 131*, Hsp70 activator 0, NF-kB expr up 3.6* and APP 5'UTR act 2.
Screening O=C(CNC(=O)c1ccccn1)N/N=C/c1ccc2c(c1)OCO2 returned APP 5UTR inh 4, Wee1 degr inh 1, STAT1 act 120, Hsp70 activator 0, NF-kB expr up 1.9 and APP 5'UTR act -5.
COCC(=O)OCC(=O)N1N=C(c2ccc(Cl)cc2)CC1c1ccco1 (centres undefined) was read as APP 5UTR inh -21, Wee1 degr inh -3, STAT1 act 98, Hsp70 activator 0, NF-kB expr up 1.1 and APP 5'UTR act 21.
Screening COC(=O)CCC(=O)COc1ccc(OC)cc1C#N returned APP 5UTR inh -47, Wee1 degr inh -2, STAT1 act 130*, Hsp70 activator 0, NF-kB expr up 1.6 and APP 5'UTR act 47.
